In the library only some 1.4% were active in any assay of this set; here they are far more common.
IL2 activator – qHTS of IL-2 Activators; AID 652025, 2013; IL-2 activation reporter assay, cell-based qHTS; stimulated with anti-CD3/CD4/CD28 beads; in transgenic mouse T cells; 360,000 tested, 0.065% active; activation, % (series mostly up to about 46 µM); in the data active means activation above about 50%; inconclusive means mostly about 30% to 49%
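Readout is EGFP and DsRed signal by fluorescent plate cytometry after 18 h at 37 degrees C. Transgenic mouse T cells (750/well) received compound for 60 min before bead stimulation (anti-CD3, anti-CD4, anti-CD28); memory T cells served as non-tolerant control.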
BRCA1 expr act – qHTS Assay to Identify Small Molecule Activators of BRCA1 Expression; MCF7-BRCA1-FFLuc reporter, luminescence, 48 h; response scale: scaled: vehicle 0%, 10 µM genistein 100%; Potency, µM (titrated, usually from 46.1 µM), hits mostly activators; 380,000 tested, 1.1% active; AID 624202, 2012; further: nearly all actives have a fitted effect of over 80% in size
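Luminescence from a BRCA1-driven firefly luciferase in MCF7 cells was read after 48 h compound exposure at 37 C. Data normalized against DMSO and a 10microM genistein activation control, then curve-fitted across the titration.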
p53 reactivator – qHTS assay for re-activators of p53 using a Luc reporter. H1299 p53-A138V BP100-luciferase reporter, luminescence, 24 h. 320,000 tested, 0.063% active. AID 504706, 2011. Potency, µM (series often up to 92.2 µM), usual class: activators; further: nearly all actives have a fitted effect of over 45% in size
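p53-null H1299 cells stably carrying temperature-sensitive p53-A138V and a BP100-luciferase reporter were pinned with compounds (4-point, 1:5 series) and held 24 hrs at 37 deg C. Luminescence was read 10 min after detection reagent.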
TCR activator – Activators of T cell receptors: qHTS campaign. primary human leukocytes, anti-CD3, IL-2 HTRF, 48 h. Potency, µM (top dose mostly 9.22 µM), usual class: activators. 330,000 tested, under 10 active
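Primary human leukocytes receive a-CD3 beads and test compound and are incubated 48 hr. Secreted IL-2 is then assayed by HTRF, measuring 665nm acceptor emission after 320nm excitation of the europium donor.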
uPA surface inh – qHTS for Inhibitors of Cell Surface uPA Generation. 330,000 tested, 0.31% active. Potency, µM (top dose mostly 38.3 µM), hits mostly inhibitors. AID 540303, 2011. cell surface uPA generation assay, qHTS; active means well fitted inhibition curve with a large enough effect; inconclusive means small, poorly fitted or top-dose-only effect; inactive means no such curve, though single readings can be large or run the other way; tested in mouse RAW 264.7 cells; further: nearly all actives have a fitted effect of over 55% in size
Of the large screens only hits and unclear results are named; the others gave an inactive call. Unless noted, the call rests on the fitted dose curve; in most records, active means well fitted curve in the direction sought with a large enough effect; inconclusive means small, poorly fitted or top-dose-only effect, or another doubt; inactive means no such curve, though single readings can be large; an effect the other way counts as inactive or inconclusive.

O=[N+]([O-])c1ccc(N/N=C/c2ccccc2)c(F)c1	BRCA1 expr act 8.91µM
COc1ccc(/C=N/NC(=O)CCn2cnc(-c3ccccc3)c2-c2ccccc2)cc1	uPA surface inh 1.12µM
CC[n+]1ccccc1/C=C1\Sc2ccc(C)cc2N1C	uPA surface inh 7.1µM
CC(=O)Oc1cc(C(=O)OCC(=O)NC23CC4CC(CC(C4)C2)C3)cc(OC(C)=O)c1OC(C)=O	uPA surface inh 10µM (no result: p53 reactivator)
O=C(COC(=O)CNC(=O)C1CCCCC1)NC1CCCC1	none (no result: IL2 activator, p53 reactivator, TCR activator, uPA surface inh)
COc1cccc(C=NNc2ccc([N+](=O)[O-])cn2)c1OC	none (no result: p53 reactivator)
CC(=O)N(C)c1ccc(NC(=O)c2ccco2)cc1	BRCA1 expr act 6.31µM
Cc1cccc(Nc2ncc3c(n2)CC(C)CC3=O)c1 (centres undefined)	BRCA1 expr act 5.01µM, p53 reactivator inconclusive
COCCNC(=O)c1noc2c1CCc1cc(OC)ccc1-2	BRCA1 expr act 2.24µM (no result: uPA surface inh)
COc1ccc(CC(=O)N2CCc3cc(OC)c(OC)cc3C2COc2cc(C)cc(C)c2)cc1OC (centres undefined)	none (no result: IL2 activator, p53 reactivator, TCR activator, uPA surface inh)
COc1ccccc1C1NC(c2ccc3c(c2)OCO3)=CC(c2cc(Br)ccc2O)N1 (centres undefined)	none (no result: IL2 activator, p53 reactivator, TCR activator, uPA surface inh)
O=C(Nc1ccc(NC(=O)c2cccs2)cc1)c1cccs1	none
COCC(C)NC(=O)c1noc2c1CCc1cc(OC)ccc1-2 (centres undefined)	BRCA1 expr act inconclusive, p53 reactivator inconclusive (no result: uPA surface inh)
O=C(Cc1ccccc1)Nc1cc(-c2nc3cc(Cl)ccc3o2)ccc1Cl	none (no result: IL2 activator, p53 reactivator, TCR activator, uPA surface inh)
COC(=O)c1ccc(/C=C2\Oc3ccccc3NC2=O)cc1	BRCA1 expr act 2.2µM
CCC(/C=C1\Sc2ccc(OC)cc2N1CC)=C\c1sc2ccc(OC)cc2[n+]1CCCS(=O)(=O)[O-]	none
CCN1CCOC(=O)C1CC(=O)Nc1cc(Cl)ccc1OC (centres undefined)	none (no result: IL2 activator, p53 reactivator, TCR activator, uPA surface inh)
N/C(=N\OC(=O)COc1ccccc1)c1ccccn1	BRCA1 expr act 12.6µM, p53 reactivator inconclusive
COc1cccc(NC(=O)CSc2ccccn2)c1	BRCA1 expr act 10µM, p53 reactivator inconclusive
Cc1cc(-c2ccc(C)c(S(=O)(=O)NC(c3cccs3)C(C)C)c2)on1 (centres undefined)	none (no result: IL2 activator, p53 reactivator, TCR activator, uPA surface inh)
COC(=O)c1ccc(OCC2c3cc(OC)c(OC)cc3CCN2C(=O)Cc2ccc(OC)cc2)cc1 (centres undefined)	none (no result: IL2 activator, p53 reactivator, TCR activator, uPA surface inh)
Cc1cccc(NC(=O)c2ccc(OCC3CCCO3)cc2)c1C (centres undefined)	BRCA1 expr act 14µM, p53 reactivator inconclusive
CCn1c(=O)c2cc(C(=O)N(C)c3cc(C)ccc3C)sc2c2ccccc21	none (no result: IL2 activator, p53 reactivator, TCR activator, uPA surface inh)
O=[N+]([O-])c1cc(C=NN2CCCCCC2)ccc1Cl	BRCA1 expr act 2.8µM (no result: p53 reactivator)
CCCOc1ccccc1C(=O)Nc1ccc(-c2nc3ccc(C)cc3s2)cc1	none (no result: IL2 activator, p53 reactivator, TCR activator, uPA surface inh)
CCOc1ccc(N/C(C)=C\C(=O)c2ccc3c(c2)OCCO3)cc1	BRCA1 expr act 13µM
CN(CC(=O)Nc1cccc(F)c1)C(=O)CCCNC(=O)c1ccc(Cl)cc1	BRCA1 expr act 11.2µM, p53 reactivator inconclusive
O=C(CN1C(=O)C2C3C=CC(C3)C2C1=O)Nc1ccc2c(c1)OCCO2 (centres undefined)	BRCA1 expr act 13µM, p53 reactivator inconclusive
Nc1ccc2cc3[nH]c4cc(N)ccc4c3nc2c1	IL2 activator 424 (no result: p53 reactivator)
O=C(Cc1ccccc1)Nc1cc2c(cc1Cl)OCCCO2	BRCA1 expr act 3.16µM
COc1ccccc1C(O)Cc1nc2ccccc2n1C (centres undefined)	BRCA1 expr act 10µM
CCOC(=O)CN1C(=O)C(CC)Oc2ccccc21 (centres undefined)	none (no result: uPA surface inh)
O=C(Nc1ccc(C(=O)N2CCOCC2)cc1)Nc1cccc(Cl)c1	BRCA1 expr act 11.2µM, p53 reactivator inconclusive
CCOC(=O)c1nnn(-c2ccccc2)c1C	none
CC(C)(C)C1CCC(=O)N(CCOc2ccccc2)CC1 (centres undefined)	BRCA1 expr act 12.6µM
CN(C)c1ccc(N=Nc2ccc(S(N)(=O)=O)cc2)cc1	BRCA1 expr act 2µM, p53 reactivator inconclusive
O=[N+]([O-])/C=C\c1ccc(N2CCOCC2)cc1	uPA surface inh 8.91µM (no result: p53 reactivator)
COCCCn1c(SCC(=O)NCc2ccccc2)nc2c(sc3ccccc32)c1=O	none (no result: IL2 activator, p53 reactivator, TCR activator, uPA surface inh)
Cc1ccc(C(c2nc3ccccc3[nH]2)n2c(-c3ccccc3)nc3ccccc32)cc1 (centres undefined)	BRCA1 expr act 4.47µM (no result: p53 reactivator, TCR activator, uPA surface inh)
CCC(=O)Nc1ccc2c(c1)ncn2-c1ccc(OC)cc1	none
CC(c1ccccn1)N(C)C(=O)c1ccc2nc(Cc3ccccc3F)oc2c1 (centres undefined)	BRCA1 expr act 11.2µM, p53 reactivator inconclusive
O=c1oc(-c2cccs2)nc2sc3c(c12)CCCCC3	BRCA1 expr act 10µM, p53 reactivator inconclusive
COc1cc(-c2nc(Cn3nnc(C(=O)Nc4cccc(Cl)c4)c3C)c(C)o2)cc(OC)c1OC	none (no result: IL2 activator, p53 reactivator, TCR activator, uPA surface inh)
CCCCOc1ccc(C(=O)N=c2sccn2C)cc1OC	BRCA1 expr act 4µM
Cc1ccc(C)c(N2CCN(C(=O)c3cc4c(=O)n(Cc5ccccc5)ccc4nc3C)CC2)c1	none (no result: IL2 activator, p53 reactivator, TCR activator, uPA surface inh)
Cc1csc2c(N3CCCCC3)ncnc12	BRCA1 expr act 11.2µM
O=C(Nc1ccc(Cl)cn1)c1ccc(COc2ccccc2Br)o1	BRCA1 expr act 11µM
Clc1ccc(-c2noc(COc3ccccc3)n2)cc1	BRCA1 expr act inconclusive, p53 reactivator inconclusive
O=C(CSc1cn(CC(=O)N2CCOCC2)c2ccccc12)N1CCOCC1	none
CCOc1ccc(-c2csc(C3COc4ccccc4O3)n2)cc1 (centres undefined)	BRCA1 expr act 10µM (no result: p53 reactivator, TCR activator)
COc1ccc(NC(=O)CNC(=O)c2ccco2)cc1	BRCA1 expr act inconclusive, p53 reactivator inconclusive
COc1cc(OC)cc(-c2nc3nc(C)c(CCC(=O)Nc4ccc(F)cc4F)c(C)n3n2)c1	none (no result: IL2 activator, p53 reactivator, TCR activator, uPA surface inh)
CCN(CC)c1ccc(/C=N/NC(=O)CNC(=O)C2COc3ccccc3O2)c(O)c1 (centres undefined)	p53 reactivator 18µM (no result: TCR activator)
O=C(NCCn1cc(SCc2ccccc2)c2ccccc21)c1c(F)cccc1F	uPA surface inh inconclusive
Cc1ccc(NC(=O)Nc2ccc3c(c2)OCO3)nc1	BRCA1 expr act inconclusive, uPA surface inh inconclusive
O=C(c1ccc2nc(Cc3ccccc3F)oc2c1)N1CCCC1	BRCA1 expr act 5.62µM, p53 reactivator inconclusive
CC1=C(C(=O)Nc2ccccc2)C(c2ccc(C(=O)O)cc2)n2ncnc2N1 (centres undefined)	none (no result: IL2 activator, p53 reactivator, TCR activator, uPA surface inh)
Cc1csc2c(N3CCC(C(=O)O)CC3)ncnc12	none
CC(=O)Nc1cnc(-c2ccc3c(c2)OCO3)cn1	BRCA1 expr act 2.8µM (no result: p53 reactivator, TCR activator, uPA surface inh)
CN(C)/C=C1\SC(=S)N(c2ccc(F)cc2)C1=O	none
Cc1cc(-n2c(C)cc(C(=O)CSc3nnnn3-c3ccccc3)c2C)no1	none
COc1ccc2c(c1)CC/C(=C/c1ccccn1)C2=O	BRCA1 expr act 12.6µM, p53 reactivator inconclusive, uPA surface inh inconclusive
CNc1ncc(C(=O)c2ccc(F)cc2)s1	BRCA1 expr act inconclusive
